Data: PubChem BioAssay
Entries with a potency or affinity are not part of this list. Calls of active or inactive are those of the source.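 Rule for the calls: active = fitted dose curve reaches 40% lysis signal rise at or below the highest valid concentration tested for that sample; inconclusive = flat fit between 30% and 70%, or poor curve fit; inactive = signal falls, stays flat within 30%, or no crossing.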

Experiment: inducers of Cryptococcus neoformans cell lysis, dose response, AK release luminescence, cherry-picks (AID 687000);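 note: luminescent detection of adenylate kinase leaking from lysed yeast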
Settings: C. neoformans lysis, adenylate kinase release luminescence, 4 h, 100% = twice the neutral-control signal; series mostly up to 15 µM

outcome, inactive:
C[C@@H]1CN([C@H](C)CO)C(=O)c2cc(NS(=O)(=O)c3cn(C)cn3)ccc2O[C@@H](C)CCCCO[C@H]1CN(C)C, COc1ccccc1-c1ccc([C@H]2[C@H](C#N)N(C(=O)C3CC3)[C@H]2CO)cc1, Cc1ccc(C(=O)n2nnc3ccccc32)cc1[N+](=O)[O-], CC(=O)N1[C@H](CO)[C@H](c2ccc(-c3ccccc3)cc2)[C@@H]1CNC(=O)C1CC1, O=C(CSc1ncnc2c1cnn2-c1ccc(F)cc1)NCC1CCCO1 (stereo not given), O=C(CCN1CCCCC1)NCC[C@@H]1CC[C@H](NC(=O)c2ccc(F)cc2)[C@@H](CO)O1, CNC[C@@H]1OCCCC[C@@H](C)Oc2ccc(NC(=O)NC(C)C)cc2C(=O)N([C@@H](C)CO)C[C@H]1C, C/C=C/c1ccc([C@@H]2[C@@H](CNC(=O)C3CCC3)N(C(=O)NCCC)[C@H]2CO)cc1, Cc1ccc(C(=O)Nc2ccc3ncccc3c2)cc1, Cc1cccc(C)c1NC(=O)CN(C)C(=O)CC1CC2CCC1C2 (stereo not given), N#Cc1ccc(C23CC4(C2)[C@H](CN(Cc2ccc(C(F)(F)F)cc2)[C@@H]4c2ccccc2)C3c2ccccc2)cc1 (stereo not given in full), Cc1ccc(NC(=S)NCc2ccc(Cl)cc2)c(OC(F)F)c1, Cc1ccc(C2CC(c3cccs3)=NN2C(=O)c2ccc(Br)o2)cc1 (stereo not given), CC(C)(C)SCCNC(=O)CN(c1ccccc1)S(=O)(=O)c1ccccc1, O=C(COc1ccc2c(c1)CCC2)NCc1ccccc1
